This is an account of results in the supplement of paper PMC4840960.

Assay [1] concerns E18 rat cortical neuron-glia co-culture. Briefly: fiber score / MBP score (myelination specific beyond OL differentiation) (ratio); higher = more myelination-specific MBP alignment. The note with it: treatment time: 8 days (DIV5-DIV13). The method, boiled down: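 Reported values are fiber score (continuous MBP fiber length per Olig2+ nucleus) divided by MBP score (thresholded MBP area × intensity per Olig2+ nucleus). They come from primary E18 rat cortical co-cultures treated with library compounds at 1 or 5 µM in myelination medium from DIV5 to DIV13, then fixed in 4 % paraformaldehyde, immunostained for MBP and Olig2 with DAPI, and analysed over four 10X fields per well in duplicate wells.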

The test system is the same in assay [2]. The assay is described as follows: myelination (MBP fiber length per Olig2+ nucleus), % of 1 µM DAPT response (DMSO = 0) (% of DAPT); higher = more myelination, active = 50 or more. To be noted: treatment time: 8 days (DIV5-DIV13). The method, boiled down: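 Rat cortical co-cultures from E18 tissue were dissociated with papain and plated at 20,000 cells/well on 96-well plates coated with poly-d-lysine/laminin. From DIV5 to DIV13, library compounds were added at 1 or 5 µM in myelination medium. After fixation in 4 % paraformaldehyde, cultures were immunostained for MBP and Olig2 and counterstained with DAPI, and four 10X fields were analysed in each of duplicate wells. The myelination value is the length of continuous straight MBP fibers per Olig2+ nucleus, normalised so that 0.1 % DMSO is 0 and a 1 µM positive control is 100.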

± gives the standard deviation of the averaged measurements.

Turning to `CC(C)C[C@H](NC(=O)[C@@H](O)[C@H](N)Cc1ccccc1)C(=O)O` [Ubenimex], the “fiber score / MBP score” value was 0.92 in assay [1] (1 µM) and 1.09 in assay [1] (5 µM). The myelination in assay [2] (1 µM) was -7.81 (inactive); in assay [2] (5 µM), 1.09 (inactive).

With `Cc1cccc(C)c1NC(=O)C1CCCCN1C` (stereo not drawn) [Mepivacaine], the “fiber score / MBP score” value in assay [1] (1 µM) was determined as 0.728; in assay [1] (5 µM) it was 0.864. Also, the myelination was -12.3 (inactive) in assay [2] (1 µM) and -4.33 (inactive) in assay [2] (5 µM).

As to `CCOC(=O)CCC(=O)O[C@H]1[C@H](O[C@@H]2[C@@H](C)[C@H](O[C@H]3C[C@@](C)(OC)[C@@H](O)[C@H](C)O3)[C@@H](C)C(=O)O[C@H](CC)[C@@](C)(O)[C@H](O)[C@@H](C)C(=O)[C@H](C)C[C@@]2(C)O)O[C@H](C)C[C@@H]1N(C)C` [Erythromycin Ethylsuccinate], the figures for the “fiber score / MBP score” value in assay [1] (1 µM) and in assay [1] (5 µM) were 0.639 and 0.642, respectively. The myelination was -18 (inactive) in assay [2] (1 µM) and -16.3 (inactive) in assay [2] (5 µM).

Turning to `O=C1CC2(CCCC2)CC(=O)N1CCNCC1COc2ccccc2O1` (stereo not drawn) [Binospirone], the “fiber score / MBP score” value in assay [1] (1 µM) was determined as 0.768; in assay [1] (5 µM), 0.49. The myelination is -14.3 (inactive) in assay [2] (1 µM) and -17.9 (inactive) in assay [2] (5 µM).

Consider `Cc1cc(NS(=O)(=O)c2ccc(N)cc2)no1` [Sulfamethoxazole], for which the “fiber score / MBP score” value in assay [1] (1 µM) was determined as 0.955; in assay [1] (5 µM), 0.803. In addition, the myelination in assay [2] (1 µM) was -3.29 (inactive); in assay [2] (5 µM) it was -5.03 (inactive).

Take `C[C@H]1C[C@H]2[C@@H]3CCC4=CC(=O)C=C[C@]4(C)[C@@]3(F)[C@@H](O)C[C@]2(C)[C@@]1(O)C(=O)CCl` [Clobetasol]: the “fiber score / MBP score” value in assay [1] (1 µM) came to 0.961; in assay [1] (5 µM), 0.686. The myelination in assay [2] (1 µM) was 7.06 (inactive); in assay [2] (5 µM), -9.01 (inactive).

Consider `Clc1ccccc1C(c1ccccc1)(c1ccccc1)n1ccnc1` [Clotrimazole], for which the “fiber score / MBP score” value in assay [1] (1 µM) turned out to be 0.906; in assay [1] (5 µM), 1.15. In addition, the myelination in assay [2] (1 µM) is 7.64 (inactive); in assay [2] (5 µM) it was -27.1 (inactive).

`O=C(NCCN1CCOCC1)c1ccc(Cl)cc1` [Moclobemide]: the “fiber score / MBP score” value in assay [1] (1 µM) worked out at 0.601; in assay [1] (5 µM), 0.881. The myelination is -22.1 (inactive) in assay [2] (1 µM) and -5.22 (inactive) in assay [2] (5 µM).

With `O=c1[nH]c(=O)n([C@H]2C[C@H](O)[C@@H](CO)O2)cc1F` [Floxuridine], the figures for the “fiber score / MBP score” value in assay [1] (1 µM) and in assay [1] (5 µM) were 1.49 and 1.71, respectively. Further, the figures for the myelination in assay [2] (1 µM) and in assay [2] (5 µM) were 286 and 367 (active), respectively.

Turning to `CNC[C@H](O)c1ccc(O)c(O)c1` [Epinephrine], the “fiber score / MBP score” value is 0.884 in assay [1] (1 µM) and 3.29 in assay [1] (5 µM). Further, the myelination in assay [2] (1 µM) was 2.28 (inactive); in assay [2] (5 µM), 38.8 (inactive).

`Nc1ccn([C@@H]2CS[C@H](CO)O2)c(=O)n1` [Lamivudine]: the entries for the “fiber score / MBP score” value in assay [1] (1 µM) and in assay [1] (5 µM) were 0.832 ± 0.033 and 0.619 ± 0.073, respectively. For the same compound, the figures for the myelination in assay [2] (1 µM) and in assay [2] (5 µM) were -7.54 (inactive) and -12.3 (inactive), respectively.

As for `CC(C)Cc1ccc(C(C)C(=O)O)cc1` (stereo not drawn) [Ibuprofen], the “fiber score / MBP score” value in assay [1] (1 µM) was 0.67; in assay [1] (5 µM), 0.833. In addition, the myelination in assay [2] (1 µM) was -7.57 (inactive); in assay [2] (5 µM), -2.85 (inactive).

As to `COc1ccc(OC)c(C(O)CNC(=O)CN)c1` (stereo not drawn) [Midodrine], the “fiber score / MBP score” value in assay [1] (1 µM) was determined as 0.492; in assay [1] (5 µM) it was 0.885. The results for the myelination in assay [2] (1 µM) and in assay [2] (5 µM) were -19.2 (inactive) and -8.37 (inactive), respectively.

`O=C(c1ccccc1)c1ccc2n1CCC2C(=O)O` (stereo not drawn) [Ketorolac]: the “fiber score / MBP score” value in assay [1] (1 µM) turned out to be 0.853; in assay [1] (5 µM), 1.12. Further, the myelination was -4.81 (inactive) in assay [2] (1 µM) and 2.63 (inactive) in assay [2] (5 µM).

Take `CC(=O)O[C@]1(C(C)=O)CC[C@H]2[C@@H]3C=C(C)C4=CC(=O)CC[C@]4(C)[C@H]3CC[C@@]21C` [Megestrol acetate]: the figures for the “fiber score / MBP score” value in assay [1] (1 µM) and in assay [1] (5 µM) were 0.588 and 0.795, respectively. Further, the myelination in assay [2] (1 µM) is -33.5 (inactive); in assay [2] (5 µM), -31.3 (inactive).

Take `CC[C@H](C)C(=O)O[C@H]1C[C@H](O)C=C2C=C[C@H](C)[C@H](CC[C@@H](O)C[C@@H](O)CC(=O)O)[C@H]21` [Pravastatin]: the “fiber score / MBP score” value in assay [1] (1 µM) was determined as 0.899; in assay [1] (5 µM) it was 0.809. Further, the myelination is 2.73 (inactive) in assay [2] (1 µM) and -17.4 (inactive) in assay [2] (5 µM).

On to `C[C@@H](c1ncncc1F)[C@](O)(Cn1cncn1)c1ccc(F)cc1F` [Voriconazole], for which the “fiber score / MBP score” value in assay [1] (1 µM) was 0.693; in assay [1] (5 µM) it was 0.824. Besides, the myelination was -40.5 (inactive) in assay [2] (1 µM) and -29.3 (inactive) in assay [2] (5 µM).

Turning to `CC(C)[N+](C)(CCOC(=O)C1c2ccccc2Oc2ccccc21)C(C)C` [Propantheline], the figures for the “fiber score / MBP score” value in assay [1] (1 µM) and in assay [1] (5 µM) were 0.889 and 0.949, respectively. Also, the values for the myelination in assay [2] (1 µM) and in assay [2] (5 µM) were -4.45 (inactive) and 3.32 (inactive), respectively.

As to `CC(=O)OCC(=O)[C@@]1(O)CC[C@H]2[C@@H]3CCC4=CC(=O)C=C[C@]4(C)[C@H]3[C@@H](O)C[C@@]21C` [Prednisolone acetate], the figures for the “fiber score / MBP score” value in assay [1] (1 µM) and in assay [1] (5 µM) were 0.826 and 0.704, respectively. Further, the myelination was -5.64 (inactive) in assay [2] (1 µM) and -10.6 (inactive) in assay [2] (5 µM).

For `COc1cc(C)c(Cc2cnc(N)nc2N)cc1OC` [Ormetoprim], the “fiber score / MBP score” value was 0.746 in assay [1] (1 µM) and 0.726 in assay [1] (5 µM). Also, the myelination in assay [2] (1 µM) was -31.5 (inactive); in assay [2] (5 µM), -40 (inactive).

As to `C=C[C@H]1CN2CC[C@H]1C[C@H]2[C@H](O)c1ccnc2ccc(OC)cc12` [Quinine], the “fiber score / MBP score” value in assay [1] (1 µM) turned out to be 0.921; in assay [1] (5 µM) it was 0.644. The myelination in assay [2] (1 µM) is -1.48 (inactive); in assay [2] (5 µM), -11.3 (inactive).

Take `Cc1nc2ccccn2c(=O)c1CCN1CCC(C(=O)c2ccc(F)cc2)CC1` [Pirenperone]: the “fiber score / MBP score” value in assay [1] (1 µM) worked out at 0.876; in assay [1] (5 µM), 0.646. Also, the myelination was -7.44 (inactive) in assay [2] (1 µM) and -11.5 (inactive) in assay [2] (5 µM).
